Assay outcomes (PubChem BioAssay)
Most compounds without a hit are left out; they make up all but 2.6% or so of the library.
FH mod: Identification of activators of human fumarate hydratase by quantitative high-throughput screening; Fumarate hydratase, mitochondrial (Homo sapiens), P07954; FH coupled MDH/diaphorase resazurin fluorescence, 15 min; Potency, µM (doses to about 79.9 µM), actives largely listed as inhibitors; hit rate 0.22% among 54,000; AID 1347055, 2019; also: the screen sought activators but most active calls are inhibition curves; nearly all actives have a fitted effect of over 45% in size
Target sequence (P07954 whole entry, looked up): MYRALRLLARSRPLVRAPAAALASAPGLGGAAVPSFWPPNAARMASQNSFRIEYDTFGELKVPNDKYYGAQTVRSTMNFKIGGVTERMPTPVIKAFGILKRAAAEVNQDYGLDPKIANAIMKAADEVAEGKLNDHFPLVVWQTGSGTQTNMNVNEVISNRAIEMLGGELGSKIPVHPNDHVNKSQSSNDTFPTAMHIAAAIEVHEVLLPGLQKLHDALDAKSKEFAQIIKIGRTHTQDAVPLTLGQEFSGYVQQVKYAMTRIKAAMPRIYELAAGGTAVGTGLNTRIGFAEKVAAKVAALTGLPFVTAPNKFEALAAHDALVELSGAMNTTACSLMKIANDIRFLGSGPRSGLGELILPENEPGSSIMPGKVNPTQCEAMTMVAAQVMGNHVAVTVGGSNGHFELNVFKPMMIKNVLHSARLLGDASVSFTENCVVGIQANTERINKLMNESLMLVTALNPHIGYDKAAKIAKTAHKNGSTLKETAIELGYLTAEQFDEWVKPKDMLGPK
HTT-AS promoter: activates huntingtin-antisense promoter activity; hit rate 0.24% among 48,000; AID 1508624; HEK293 HTT-AS promoter firefly luciferase reporter, 24 h; response scale: percent change from vehicle, -100% = no light; Potency, µM (doses to about 57.5 µM), actives largely listed as activators; also: nearly all actives have a fitted effect of over 55% in size
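HEK293 luciferase promoter-reporter cells (2,500/well) plated 24 h, then compounds added at up to 57.5 uM final for 24 h at 37 °C. Firefly luminescence by Dual-Glo, normalized to vehicle (0%) and zero RLU (-100%).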
HTT prom inh: HTT promoter inhibition | HEK293 HTT promoter firefly luciferase reporter, 24 h | Potency, µM (highest dose often 57.5 µM), usual class: inhibitors | hit rate 0.93% among 48,000 | AID 1508623; also: nearly all actives have a fitted effect of over 50% in size
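Quantitative HTS used concentration series of up to 57.5 uM final on HEK293 luciferase reporter cells, 24 h at 37 degrees C. Readout was Dual-Glo firefly luminescence.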
NTMT1 inh: blocks human N-terminal methyltransferase 1 activity; Q9BV86; NTMT1 MTase-Glo SAH luminescence, purified enzyme; Potency, µM (doses to about 114 µM), actives largely listed as inhibitors; hit rate 2.5% among 59,000; AID 1645870; also: nearly all actives have a fitted effect of over 65% in size
Target sequence (Q9BV86 whole entry, looked up): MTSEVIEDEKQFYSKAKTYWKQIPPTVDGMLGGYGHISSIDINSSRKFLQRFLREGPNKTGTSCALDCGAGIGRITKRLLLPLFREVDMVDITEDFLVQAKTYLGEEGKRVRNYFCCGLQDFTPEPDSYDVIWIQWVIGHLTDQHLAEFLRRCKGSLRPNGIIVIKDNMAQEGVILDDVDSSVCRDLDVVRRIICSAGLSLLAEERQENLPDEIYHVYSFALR
Of the large screens only hits and unclear results are named; the others gave an inactive call; ! = not active in a repeat. Calls follow the shape of the dose curve; as a rule, active = well fitted curve in the direction sought with a large enough effect; inconclusive = small, poorly fitted or top-dose-only effect, or another doubt; inactive = no such curve, though single readings can be large; an effect the other way counts as inactive or inconclusive.

COc1cc(CN(C(=O)COc2ccc(C)cc2)c2ccccn2)cc(OC)c1OC	HTT prom inh inconclusive
CC(C)c1ccc(Cn2ccc3c4c(N)nc(NC5CC5)nc4ccc32)cc1	NTMT1 inh 25µM!
CCOC(=O)C1CCCN(C(=O)c2cc3c(=O)[nH]c4ccc(C)cc4c3s2)C1 (configuration not stated)	FH mod inconclusive
COc1ccc(CN2C(=O)C(=O)c3cc(S(=O)(=O)N4CCC[C@H]4COc4cccnc4)ccc32)cc1	none (no result: HTT-AS promoter, HTT prom inh)
CC1(C(=O)O)CCCC2(C)C3=CCC4CC3(CCC12)CC4CO (configuration not stated)	none (no result: HTT-AS promoter, HTT prom inh)
CCS(=O)(=O)c1ccccc1C(=O)N1CCN(c2nc3ccccc3s2)CC1	HTT prom inh 14µM
Cc1ccc(-c2ccc(CCC(=O)O)n2-c2cccc(O)c2)cc1	NTMT1 inh 79µM
C=CC(=O)Nc1cc(Nc2ncc(Cl)c(-c3c[nH]c4ccccc34)n2)c(OC)cc1N(C)CCN(C)C	NTMT1 inh 20µM (no result: HTT-AS promoter, HTT prom inh)
COc1cccc2sc(NC(=O)c3ccc(S(=O)(=O)N4CCC(C)CC4)cc3)nc12	HTT prom inh 28µM
C=CC(=O)N1CCC[C@H](n2c(=O)n(-c3ccc(Oc4ccccc4)cc3)c3c(N)ncnc32)C1	NTMT1 inh 89µM (no result: FH mod, HTT-AS promoter, HTT prom inh)
O=C1CCCC2=C1C(c1[nH]ncc1Cl)NC(=NCCc1ccc(O)cc1)N2 (configuration not stated)	none (no result: FH mod, HTT-AS promoter, HTT prom inh)
CC(O)C(O)/C=C/C=C/C(=O)O[C@@H]1C=C(C(=O)O)[C@](O)(CO)[C@@]2(C)CCCC(C)(C)[C@H]12 (some centres not stated)	none (no result: HTT-AS promoter, HTT prom inh)
CC(=O)O[C@H]1CC[C@H](C)[C@@]2(C)[C@H](OC(C)=O)c3c(C)coc3C(=O)[C@H]12	none (no result: HTT-AS promoter, HTT prom inh)
c1cc(-c2cnn3cc(-c4ccc(OCCN5CCCCC5)cc4)cnc23)ccn1	NTMT1 inh 34µM!
O=c1sn(-c2cccc3ccccc23)c(=O)n1Cc1ccccc1	NTMT1 inh 13µM (no result: HTT-AS promoter, HTT prom inh)
CC#CC(=O)N1CC[C@@H](n2c(=O)n(-c3ccc(Oc4ccccc4)cc3)c3c(N)ncnc32)C1	NTMT1 inh 71µM (no result: FH mod, HTT-AS promoter, HTT prom inh)
CC(C)c1ccc(NC(=O)C(c2ccccc2)N(C)C(=O)Cc2c[nH]c3ccccc23)cc1 (configuration not stated)	none (no result: HTT-AS promoter, HTT prom inh)
COc1ccc(NC(=O)c2ccc(-c3nc4ccccc4[nH]3)cc2)cc1OC	none (no result: FH mod, HTT-AS promoter, HTT prom inh)
O=c1[nH]c(=S)[nH]c(-c2ccccc2)c1Cc1c(O)ccc2ccccc12	FH mod 20µM (no result: HTT-AS promoter, HTT prom inh, NTMT1 inh)
CC(=O)N1CCCc2cc(S(=O)(=O)N3CCCC(C(=O)N4CCN(c5ccccc5F)CC4)C3)ccc21 (configuration not stated)	HTT prom inh 10µM
O=C(NCCc1ccccc1)C1CCN(c2nc(-c3ccc(Br)cc3)cs2)CC1	NTMT1 inh 5µM (no result: FH mod, HTT-AS promoter, HTT prom inh)
COCCCNC(=O)c1cnn(-c2ccccc2Cl)c1C1CCN(C(=O)OC(C)(C)C)CC1	NTMT1 inh 89µM
CCCO[C@@H]1O[C@H](CO)[C@@H](O)[C@H](O)[C@H]1O[C@@H]1OC[C@@H](O)[C@H](O)[C@H]1O	none (no result: HTT-AS promoter, HTT prom inh)
COc1ccc(N2CCN(C(=O)C3CCCN(S(=O)(=O)c4ccc5c(c4)CCCN5C(C)=O)C3)CC2)cc1 (configuration not stated)	HTT prom inh inconclusive
O=C(Nc1ccc(F)c(Cl)c1)C1CCCN(c2cnccn2)C1 (configuration not stated)	none
COc1ccc(CCN2CCC(CNC(=O)c3cnn(-c4cccc(Cl)c4)c3C3CCN(C(=O)OC(C)(C)C)CC3)CC2)cc1	NTMT1 inh 79µM
Cc1ccc(-c2cc(NC(=O)c3ccccc3Cl)on2)cc1	HTT-AS promoter 4.5µM
CCc1ccc(CNC(=O)C2CCCN(c3nn4cc(-c5ccc(F)cc5)nc4s3)C2)cc1 (configuration not stated)	HTT prom inh 4µM
C[C@H]1[C@H](C)CC[C@]2(C(=O)OC3OC(CO)C(O)C(O)C3O)CC[C@]3(C(=O)O)C(=CCC4[C@@]5(C)CC[C@H](O[C@@H]6O[C@@H](C)[C@H](OC7OC(CO)C(O)C(O)C7O)[C@@H](O)[C@H]6O)C(C)(C)C5CC[C@]43C)[C@H]12 (some centres not stated)	none (no result: HTT-AS promoter, HTT prom inh)
CNC(=O)C1CCN(c2nc(-c3ccc(Br)cc3)cs2)CC1	none (no result: FH mod, HTT-AS promoter, HTT prom inh)
CNc1oc(-c2cccc3c2OC(F)(F)O3)nc1C#N	none (no result: FH mod, HTT-AS promoter, HTT prom inh)
O=Nc1ccc2oc(=O)ccc2c1	FH mod 1µM (no result: HTT-AS promoter, HTT prom inh, NTMT1 inh)
C#C[C@]1(O)CC[C@H]2[C@@H]3CCc4cc(O)ccc4[C@H]3CC[C@@]21C	NTMT1 inh 11µM!
Cc1ccc(CN2CCCn3nc(C(=O)NCc4ccc(OC(C)C)cc4)cc3C2=O)cc1	HTT prom inh 18µM
O=c1[nH]cnc2nc[nH]c12	NTMT1 inh 22µM
COc1cc(CN(C(=O)COc2ccc(Br)cc2)c2ccccn2)cc(OC)c1OC	HTT prom inh 32µM, NTMT1 inh inconclusive
CC(C)(C)c1cnc(CSc2cnc(NC(=O)C3CCNCC3)s2)o1	HTT prom inh inconclusive, NTMT1 inh 50µM!
COc1ccc(CCNC(=O)c2c[nH]n3c(=O)c(Cc4ccccc4Cl)c(C)nc23)cc1OC	FH mod 18µM, HTT prom inh inconclusive
CC(=O)c1cccc(NC(=O)CCCN2C(=O)COc3ccc(C)cc32)c1	HTT prom inh inconclusive, NTMT1 inh 79µM
O=c1[nH]sc2cc(Cl)ccc12	HTT-AS promoter inconclusive, NTMT1 inh 2.8µM
CCOC(=O)C1CCCN(C(=O)c2cc3c(Cl)nc4ccccc4c3s2)C1 (configuration not stated)	HTT prom inh 5µM
O=C(Cc1ccc(Cl)c(Cl)c1)Nc1ccc(S(=O)(=O)O)cc1	none (no result: FH mod, HTT-AS promoter, HTT prom inh)
CCNc1cc(NC2CCC(O)CC2)nc(Nc2ccc3c(ccn3Cc3ccccc3)c2)n1 (configuration not stated)	NTMT1 inh inconclusive
COc1ccc(-c2cnc3c(-c4cccc5ncccc45)cnn3c2)cc1	none (no result: HTT-AS promoter, HTT prom inh)
Cc1ccc(C(=O)[C@H]2CC[C@@H](C(=O)Nc3ccc(S(=O)(=O)Nc4nccs4)cc3)C2)cc1C	none (no result: FH mod, HTT-AS promoter, HTT prom inh)
COc1ccc(C(=O)Nc2ccc3oc(-c4cc(Cl)ccc4Cl)nc3c2)cc1Br	NTMT1 inh 79µM
C=C(F)c1sc(CNCCCNc2cc(=O)c3ccccc3[nH]2)c(C)c1Br	none (no result: HTT-AS promoter, HTT prom inh)
CC1CCC2(NC1)OC1CC3C4CC=C5CC(O[C@@H]6O[C@H](CO)[C@@H](O[C@@H]7O[C@@H](C)[C@H](O)[C@@H](O)[C@H]7O)[C@H](O)[C@H]6O[C@@H]6O[C@@H](C)[C@H](O)[C@@H](O)[C@H]6O)CCC5(C)C4CCC3(C)C1C2C (some centres not stated)	none (no result: HTT-AS promoter, HTT prom inh)
Fc1cnc(-c2ccccc2C(F)F)nc1NCC1CCN(c2cnccn2)CC1	none (no result: FH mod, HTT-AS promoter, HTT prom inh)
Cc1noc(C)c1-c1ccc2ncnc(NCc3ccc(C(F)(F)F)o3)c2c1	none (no result: FH mod, HTT-AS promoter, HTT prom inh)
O=[S+]([O-])(NCC#CCSc1nnc(-c2cccc3ccccc23)o1)c1ccc(F)cc1	none (no result: FH mod, HTT-AS promoter, HTT prom inh)
C=C1CCC2[C@@](C)(C(=O)O)CCC[C@@]2(C)[C@@H]1CCc1ccoc1 (some centres not stated)	none (no result: HTT-AS promoter, HTT prom inh)
CC1CC1C(=O)Nc1ccc([S+](=O)([O-])Nc2nccs2)cc1 (configuration not stated)	none (no result: FH mod, HTT-AS promoter, HTT prom inh)
COc1ccc(CCN2CCC(CNC(=O)c3cnn(-c4ccccc4)c3C3CCN(C(=O)OC(C)(C)C)CC3)CC2)cc1	NTMT1 inh inconclusive
CCCCC(=O)Oc1ccc2oc(-c3ccc(OC)cc3)cc(=O)c2c1	HTT-AS promoter 2µM
